# Experimental data published in ChEMBL document CHEMBL1961873, “Compounds: GSK PKIS; Assays: Nanosyn kinase panel” (2012).
# Experiments:
# [1] = target: Ribosomal protein S6 kinase alpha-6 (Homo sapiens) (UniProt Q9UK32); details: at 1 µM;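 note: each value is a mean inhibition of RSK4 from a GSK PKIS panel screen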
# [2] = target: T1, Serine/threonine-protein kinase Sgk1 (Homo sapiens) (UniProt O00141); details: at 0.1 µM
# T1 sequence (whole entry): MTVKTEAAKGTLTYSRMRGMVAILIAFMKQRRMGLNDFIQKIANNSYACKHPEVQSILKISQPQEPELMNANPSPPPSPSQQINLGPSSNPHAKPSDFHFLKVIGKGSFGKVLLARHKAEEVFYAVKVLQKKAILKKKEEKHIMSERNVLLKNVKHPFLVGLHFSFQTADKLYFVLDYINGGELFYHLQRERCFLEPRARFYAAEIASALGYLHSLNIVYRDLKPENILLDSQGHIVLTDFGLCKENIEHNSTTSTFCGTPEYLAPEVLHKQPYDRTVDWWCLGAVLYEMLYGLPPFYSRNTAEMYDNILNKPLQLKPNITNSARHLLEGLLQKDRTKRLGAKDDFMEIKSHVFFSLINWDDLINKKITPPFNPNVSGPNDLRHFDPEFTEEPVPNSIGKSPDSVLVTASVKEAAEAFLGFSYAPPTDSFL
# [3] = target: T1, Serine/threonine-protein kinase Sgk1 (Homo sapiens); details: at 1 µM
# [4] = target: T2, Serine/threonine-protein kinase Sgk2 (Homo sapiens) (UniProt Q9HBY8); details: at 0.1 µM
# T2 sequence (whole entry): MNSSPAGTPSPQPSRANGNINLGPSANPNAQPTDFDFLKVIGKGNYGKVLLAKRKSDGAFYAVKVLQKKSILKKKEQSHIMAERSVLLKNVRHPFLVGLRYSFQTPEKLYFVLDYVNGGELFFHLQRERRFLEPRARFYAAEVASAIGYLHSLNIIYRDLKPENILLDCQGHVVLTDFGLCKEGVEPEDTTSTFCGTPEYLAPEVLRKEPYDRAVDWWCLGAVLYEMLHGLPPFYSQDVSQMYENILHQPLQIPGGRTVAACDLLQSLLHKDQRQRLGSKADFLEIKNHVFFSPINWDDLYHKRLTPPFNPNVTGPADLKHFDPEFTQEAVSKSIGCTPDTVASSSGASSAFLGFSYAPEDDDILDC
# [5] = target: T2, Serine/threonine-protein kinase Sgk2 (Homo sapiens); details: at 1 µM
# [6] = target: T3, Serine/threonine-protein kinase Sgk3 (Homo sapiens) (UniProt Q96BR1); details: at 0.1 µM
# T3 sequence (whole entry): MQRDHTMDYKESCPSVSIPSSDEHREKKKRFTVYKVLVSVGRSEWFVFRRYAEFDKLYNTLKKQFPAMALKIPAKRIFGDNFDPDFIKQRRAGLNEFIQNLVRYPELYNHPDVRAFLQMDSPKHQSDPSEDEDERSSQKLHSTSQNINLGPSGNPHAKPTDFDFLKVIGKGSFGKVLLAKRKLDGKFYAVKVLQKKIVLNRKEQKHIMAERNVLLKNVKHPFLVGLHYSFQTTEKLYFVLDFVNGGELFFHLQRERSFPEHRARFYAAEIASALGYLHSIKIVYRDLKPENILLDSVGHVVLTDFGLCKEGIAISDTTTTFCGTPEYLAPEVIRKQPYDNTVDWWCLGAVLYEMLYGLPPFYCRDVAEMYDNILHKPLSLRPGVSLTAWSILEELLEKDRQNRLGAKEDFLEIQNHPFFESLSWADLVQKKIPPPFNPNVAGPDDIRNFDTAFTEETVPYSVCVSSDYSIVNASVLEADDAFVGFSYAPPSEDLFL
# [7] = target: T3, Serine/threonine-protein kinase Sgk3 (Homo sapiens); details: at 1 µM
# [8] = target: 5'-AMP-activated protein kinase catalytic subunit alpha-1 (Homo sapiens) (UniProt Q13131); details: at 0.1 µM
# [9] = target: 5'-AMP-activated protein kinase catalytic subunit alpha-1 (Homo sapiens) (UniProt Q13131); details: at 1 µM
# [10] = target: 5'-AMP-activated protein kinase catalytic subunit alpha-2 (Homo sapiens) (UniProt P54646); details: at 0.1 µM
# [11] = target: 5'-AMP-activated protein kinase catalytic subunit alpha-2 (Homo sapiens) (UniProt P54646); details: at 1 µM
# [12] = target: T4, NUAK family SNF1-like kinase 1 (Homo sapiens) (UniProt O60285); details: at 0.1 µM
# T4 sequence (whole entry): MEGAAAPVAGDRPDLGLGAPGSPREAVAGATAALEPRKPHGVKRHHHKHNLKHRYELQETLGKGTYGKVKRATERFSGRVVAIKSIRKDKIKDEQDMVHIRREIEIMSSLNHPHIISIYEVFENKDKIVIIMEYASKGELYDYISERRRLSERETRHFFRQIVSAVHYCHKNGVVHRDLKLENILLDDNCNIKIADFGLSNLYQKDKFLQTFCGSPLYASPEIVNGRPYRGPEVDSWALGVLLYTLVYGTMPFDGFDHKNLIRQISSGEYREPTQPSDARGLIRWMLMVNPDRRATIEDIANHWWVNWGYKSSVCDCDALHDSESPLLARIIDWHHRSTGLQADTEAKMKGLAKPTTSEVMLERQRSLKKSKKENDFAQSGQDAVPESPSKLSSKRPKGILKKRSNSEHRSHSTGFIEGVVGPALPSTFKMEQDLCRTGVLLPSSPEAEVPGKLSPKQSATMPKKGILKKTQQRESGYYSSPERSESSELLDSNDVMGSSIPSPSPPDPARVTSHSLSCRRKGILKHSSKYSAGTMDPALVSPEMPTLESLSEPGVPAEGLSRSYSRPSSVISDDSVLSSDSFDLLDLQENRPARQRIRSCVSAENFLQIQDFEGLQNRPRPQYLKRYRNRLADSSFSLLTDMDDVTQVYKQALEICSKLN
# [13] = target: T4, NUAK family SNF1-like kinase 1 (Homo sapiens); details: at 1 µM
# [14] = target: T5, Serine/threonine-protein kinase BRSK1 (Homo sapiens) (UniProt Q8TDC3); details: at 0.1 µM
# T5 sequence (whole entry): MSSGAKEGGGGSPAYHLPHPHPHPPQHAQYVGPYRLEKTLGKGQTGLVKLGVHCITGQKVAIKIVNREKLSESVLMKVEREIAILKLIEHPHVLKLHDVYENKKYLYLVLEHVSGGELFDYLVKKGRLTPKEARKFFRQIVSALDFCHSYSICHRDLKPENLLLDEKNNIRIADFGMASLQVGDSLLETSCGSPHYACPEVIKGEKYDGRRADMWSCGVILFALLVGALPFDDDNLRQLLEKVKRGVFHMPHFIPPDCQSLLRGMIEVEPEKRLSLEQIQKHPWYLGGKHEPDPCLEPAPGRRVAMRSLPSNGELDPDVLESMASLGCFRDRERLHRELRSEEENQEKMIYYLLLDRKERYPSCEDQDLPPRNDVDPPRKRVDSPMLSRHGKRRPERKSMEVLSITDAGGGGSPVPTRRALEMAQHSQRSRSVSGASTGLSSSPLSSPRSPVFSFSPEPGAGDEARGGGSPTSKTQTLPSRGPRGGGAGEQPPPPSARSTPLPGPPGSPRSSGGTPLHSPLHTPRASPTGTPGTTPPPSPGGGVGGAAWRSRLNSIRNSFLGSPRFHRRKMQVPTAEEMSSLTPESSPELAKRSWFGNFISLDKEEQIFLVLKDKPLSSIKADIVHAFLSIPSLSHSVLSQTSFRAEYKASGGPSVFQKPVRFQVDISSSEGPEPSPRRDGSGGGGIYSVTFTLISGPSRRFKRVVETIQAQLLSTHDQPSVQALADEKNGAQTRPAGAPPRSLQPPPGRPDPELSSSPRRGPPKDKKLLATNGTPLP
# [15] = target: T5, Serine/threonine-protein kinase BRSK1 (Homo sapiens); details: at 1 µM
# [16] = target: T6, Serine/threonine-protein kinase BRSK2 (Homo sapiens) (UniProt Q8IWQ3); details: at 0.1 µM
# T6 sequence (whole entry): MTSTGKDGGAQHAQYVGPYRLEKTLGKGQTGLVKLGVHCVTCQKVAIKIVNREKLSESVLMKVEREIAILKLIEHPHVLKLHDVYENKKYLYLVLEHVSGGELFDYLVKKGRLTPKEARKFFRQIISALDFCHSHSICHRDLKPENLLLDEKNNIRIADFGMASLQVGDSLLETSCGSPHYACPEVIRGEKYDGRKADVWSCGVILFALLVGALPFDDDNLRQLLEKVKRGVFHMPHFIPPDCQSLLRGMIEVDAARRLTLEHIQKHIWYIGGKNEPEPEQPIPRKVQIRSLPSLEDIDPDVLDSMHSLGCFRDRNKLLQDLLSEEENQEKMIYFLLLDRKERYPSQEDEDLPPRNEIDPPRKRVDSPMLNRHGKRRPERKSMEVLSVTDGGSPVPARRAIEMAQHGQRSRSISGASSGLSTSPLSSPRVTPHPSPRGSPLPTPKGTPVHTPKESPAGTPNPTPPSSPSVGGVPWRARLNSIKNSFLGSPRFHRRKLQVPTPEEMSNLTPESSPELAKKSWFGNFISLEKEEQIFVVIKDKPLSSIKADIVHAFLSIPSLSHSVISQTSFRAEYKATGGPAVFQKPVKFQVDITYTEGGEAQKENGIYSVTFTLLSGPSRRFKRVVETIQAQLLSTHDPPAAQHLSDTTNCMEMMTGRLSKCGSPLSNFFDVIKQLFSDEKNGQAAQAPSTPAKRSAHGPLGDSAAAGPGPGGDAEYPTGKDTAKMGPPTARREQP
# [17] = target: T6, Serine/threonine-protein kinase BRSK2 (Homo sapiens); details: at 1 µM
# [18] = target: Calcium/calmodulin-dependent protein kinase type 1D (Homo sapiens) (UniProt Q8IU85); details: at 0.1 µM
# [19] = target: Calcium/calmodulin-dependent protein kinase type 1D (Homo sapiens) (UniProt Q8IU85); details: at 1 µM
# [20] = target: Calcium/calmodulin-dependent protein kinase type II subunit alpha (Homo sapiens) (UniProt Q9UQM7); details: at 0.1 µM;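 note: reported values are averages (mean inhibition of CAMK2A)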
# Sequence of Calcium/calmodulin-dependent protein kinase type II subunit alpha (Homo sapiens) (Q9UQM7 whole entry): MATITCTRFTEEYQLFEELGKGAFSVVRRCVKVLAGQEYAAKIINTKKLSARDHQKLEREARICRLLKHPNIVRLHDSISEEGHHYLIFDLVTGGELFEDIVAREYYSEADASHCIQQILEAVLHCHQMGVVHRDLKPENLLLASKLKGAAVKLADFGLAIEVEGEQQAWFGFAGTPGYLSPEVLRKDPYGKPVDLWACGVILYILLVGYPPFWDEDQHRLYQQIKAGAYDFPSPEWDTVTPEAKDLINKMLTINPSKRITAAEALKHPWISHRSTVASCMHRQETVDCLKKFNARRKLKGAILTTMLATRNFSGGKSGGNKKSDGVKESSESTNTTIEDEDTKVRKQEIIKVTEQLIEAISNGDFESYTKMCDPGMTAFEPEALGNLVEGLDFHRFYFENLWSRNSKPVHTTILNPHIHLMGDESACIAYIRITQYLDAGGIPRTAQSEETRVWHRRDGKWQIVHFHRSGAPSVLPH
# Sequence of Calcium/calmodulin-dependent protein kinase type 1D (Homo sapiens) (Q8IU85 whole entry, looked up): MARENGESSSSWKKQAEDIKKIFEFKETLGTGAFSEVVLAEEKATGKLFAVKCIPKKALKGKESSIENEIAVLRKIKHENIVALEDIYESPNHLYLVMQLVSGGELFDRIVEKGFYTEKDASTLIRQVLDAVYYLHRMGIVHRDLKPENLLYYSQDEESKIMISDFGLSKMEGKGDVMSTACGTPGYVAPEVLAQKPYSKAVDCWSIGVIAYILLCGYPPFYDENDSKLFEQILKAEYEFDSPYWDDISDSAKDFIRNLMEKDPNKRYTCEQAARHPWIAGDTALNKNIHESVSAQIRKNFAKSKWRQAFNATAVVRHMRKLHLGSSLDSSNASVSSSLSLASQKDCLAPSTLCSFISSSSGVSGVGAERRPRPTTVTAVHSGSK
# Sequence of Ribosomal protein S6 kinase alpha-6 (Homo sapiens) (Q9UK32 whole entry): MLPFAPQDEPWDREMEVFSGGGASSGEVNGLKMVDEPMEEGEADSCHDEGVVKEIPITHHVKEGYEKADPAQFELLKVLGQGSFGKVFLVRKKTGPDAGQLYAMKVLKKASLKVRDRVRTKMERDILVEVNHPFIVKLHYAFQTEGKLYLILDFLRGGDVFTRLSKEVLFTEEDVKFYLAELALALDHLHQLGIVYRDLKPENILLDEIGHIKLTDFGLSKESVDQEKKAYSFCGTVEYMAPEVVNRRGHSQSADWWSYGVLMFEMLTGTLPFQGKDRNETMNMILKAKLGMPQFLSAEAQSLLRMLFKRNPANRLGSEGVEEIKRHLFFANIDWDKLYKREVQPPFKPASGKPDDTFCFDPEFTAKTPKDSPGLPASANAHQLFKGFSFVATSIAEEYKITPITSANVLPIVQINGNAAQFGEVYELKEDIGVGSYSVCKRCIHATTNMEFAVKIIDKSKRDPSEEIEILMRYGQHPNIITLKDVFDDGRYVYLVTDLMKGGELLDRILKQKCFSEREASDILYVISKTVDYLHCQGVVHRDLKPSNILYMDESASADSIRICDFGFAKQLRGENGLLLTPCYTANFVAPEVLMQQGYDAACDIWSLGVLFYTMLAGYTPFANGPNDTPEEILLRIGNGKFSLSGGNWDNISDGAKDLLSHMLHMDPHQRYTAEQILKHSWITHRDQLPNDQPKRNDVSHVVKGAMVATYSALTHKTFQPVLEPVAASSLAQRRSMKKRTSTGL
# Sequence of 5'-AMP-activated protein kinase catalytic subunit alpha-2 (Homo sapiens) (P54646 whole entry, looked up): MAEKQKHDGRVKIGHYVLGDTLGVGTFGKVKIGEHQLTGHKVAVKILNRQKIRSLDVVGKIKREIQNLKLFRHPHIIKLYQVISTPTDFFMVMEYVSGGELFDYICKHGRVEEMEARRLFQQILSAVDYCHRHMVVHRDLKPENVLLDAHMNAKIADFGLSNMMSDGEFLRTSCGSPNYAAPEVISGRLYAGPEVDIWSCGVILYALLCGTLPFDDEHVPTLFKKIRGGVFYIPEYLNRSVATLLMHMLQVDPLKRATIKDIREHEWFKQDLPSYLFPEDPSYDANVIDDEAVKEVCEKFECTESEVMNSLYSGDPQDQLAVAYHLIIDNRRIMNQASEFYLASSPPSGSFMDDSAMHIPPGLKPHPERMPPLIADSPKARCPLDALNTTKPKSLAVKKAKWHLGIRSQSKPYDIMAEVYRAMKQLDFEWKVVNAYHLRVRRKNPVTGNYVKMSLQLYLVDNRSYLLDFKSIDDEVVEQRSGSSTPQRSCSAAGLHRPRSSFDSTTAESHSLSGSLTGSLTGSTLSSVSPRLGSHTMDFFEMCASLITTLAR
# Sequence of 5'-AMP-activated protein kinase catalytic subunit alpha-1 (Homo sapiens) (Q13131 whole entry, looked up): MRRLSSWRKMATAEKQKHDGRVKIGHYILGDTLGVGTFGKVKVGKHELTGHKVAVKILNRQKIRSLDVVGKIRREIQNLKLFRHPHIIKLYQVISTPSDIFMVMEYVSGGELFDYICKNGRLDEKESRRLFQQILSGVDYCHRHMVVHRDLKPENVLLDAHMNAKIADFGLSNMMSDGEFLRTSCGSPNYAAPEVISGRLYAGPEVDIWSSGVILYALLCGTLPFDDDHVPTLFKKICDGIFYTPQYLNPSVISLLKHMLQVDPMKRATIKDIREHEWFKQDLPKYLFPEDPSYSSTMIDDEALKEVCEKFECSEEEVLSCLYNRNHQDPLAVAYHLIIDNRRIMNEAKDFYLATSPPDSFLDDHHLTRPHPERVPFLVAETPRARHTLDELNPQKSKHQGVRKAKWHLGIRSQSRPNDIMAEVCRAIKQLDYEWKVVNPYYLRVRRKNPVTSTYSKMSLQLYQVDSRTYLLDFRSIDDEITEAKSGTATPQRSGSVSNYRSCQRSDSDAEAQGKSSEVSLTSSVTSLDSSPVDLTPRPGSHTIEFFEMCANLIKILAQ
SMILES,inhibition [1] [%],inhibition [2] [%],inhibition [3] [%],inhibition [4] [%],inhibition [5] [%],inhibition [6] [%],inhibition [7] [%],inhibition [8] [%],inhibition [9] [%],inhibition [10] [%],inhibition [11] [%],inhibition [12] [%],inhibition [13] [%],inhibition [14] [%],inhibition [15] [%],inhibition [16] [%],inhibition [17] [%],inhibition [18] [%],inhibition [19] [%],inhibition [20] [%]
CS(=O)(=O)Nc1ccc(-c2ccc3c(NC(=O)C4CC4)n[nH]c3c2)cc1,3.46,3.96,2.95,0.2,4.06,2.22,0.14,3.58,6.37,10.3,40,-6.19,2.46,3.42,5.22,2.03,4.96,0.46,1.58,4.36
OCCCNc1nccc(-c2c(-c3ccc(F)cc3)nn3cc(C(F)(F)F)ccc23)n1,2.38,2.5,1.43,1.44,5.76,1.97,2.06,2.58,1.3,-0.71,3.17,0.07,3.25,1.56,3.4,1.44,3.37,-0.48,3.05,2.38
COc1ccc(Nc2ncc(-c3ccccc3)o2)cc1OC,3.67,1.25,9.75,1.33,-0.37,0.7,-1.61,0.83,5.29,-0.43,14.5,18.2,61.5,1.32,11.5,0.9,12.8,0.37,1.51,1.79
NS(=O)(=O)c1ccc(N/N=C2\C(=O)Nc3cccc(CCc4ccncc4)c32)cc1,7.42,1.76,1.65,3.09,-0.79,-1.13,-0.92,4.83,8.26,3.2,11.6,47.4,62.5,1.52,7.67,3.33,15.8,0.4,1.14,-1.5
CCS(=O)(=O)c1ccc(OC)c(Nc2ncc(-c3cccc(F)c3)o2)c1,6.33,2.66,4,0.06,1.18,3.85,3.03,2.82,5.78,7.22,5.58,0.71,12.5,1.15,-0.68,1.63,3.22,0.89,2.56,2.75
COC(=O)Nc1nc2ccc(Oc3ccc(NC(=O)Nc4cc(C(F)(F)F)ccc4F)cc3)cc2s1,1.65,0.33,0.95,-4.85,0.53,1.37,1.57,-0.71,0.03,0.72,1.67,-0.54,-3.55,-0.58,0.34,-0.27,0.24,0.5,2.93,-0.9
COc1cc(Nc2ncc(-c3ccccc3)o2)cc(OC)c1,2.83,3.1,4.7,3.93,4.37,3.26,3,2.43,5.67,2.86,8.23,5.89,32.7,-1.27,8.79,2.68,7.23,-0.33,-0.66,2.98
CS(=O)(=O)CCNCc1ccc(-c2ccc3ncnc(Nc4ccc(OCc5cccc(C(F)(F)F)c5)cc4)c3c2)o1,1.68,2.43,1.63,4.41,2.6,3.89,2.45,1.06,5.76,6.24,3.3,0.13,6.75,4,4.04,4.95,9.19,-0.93,0.88,1.38
Fc1cccc(COc2ccc(Nc3ncncc3C#Cc3ccccc3)cc2Cl)c1,1.91,3.17,7.69,5.33,8.63,5.19,7.34,3.44,7.14,1.38,2.35,1.2,3.38,-0.12,3.27,0.86,4.6,-0.31,-0.49,4.42
FC(F)(F)CNc1nccc(-c2cnn3ncccc23)n1,0.2,1.25,1.46,0,0.87,2.93,4.28,1.91,2.67,0.68,2.02,2.93,1.68,1.54,4.3,3.14,5.75,0.18,0.52,0.49
N#Cc1cccc(Nc2ncc(-c3ccccc3)o2)c1,-0.13,2.75,7.53,1.9,-1.67,2.18,5.3,1.1,1.53,-0.83,1.61,0.75,7.37,-1.88,1.82,0.65,5,-1.6,-1.52,1.87
CS(=O)(=O)CCNCc1ccoc1-c1ccc2ncnc(Nc3ccc(OCc4ccccc4)cc3)c2c1,-0.72,2.02,1.39,2.28,-3.3,5.61,1.1,-0.71,-0.55,0.46,1.14,2.3,2.12,-0.34,-0.87,0.28,1.27,-0.18,-0.02,-0.63
